Reference: PubChem BioAssay AID463212 (Sanford-Burnham Center for Chemical Genomics, 2010)
In all, about 330,000 compounds went through this assay and about 4,400 (1.3%) were called active. What follows is part of a selection rich in actives, with near analogues and random picks from the rest. A number with no mark means an inactive call.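 The calls were made as follows: active = growth inhibition of the mutant yeast at or above 50%; inactive = the rest.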

Test: growth inhibition of tim23-1 ts yeast – luminescence, uHTS, primary screen (AID 463212);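 also: temperature-sensitive mutant grown at 25 °C; plate controls were DMSO-treated mutant yeast for no effect and medium wells lacking yeast for full effect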
Conditions: S. cerevisiae tim23-1 growth, BacTiter-Glo luminescence, 24 h; at 20 µM; stronger effect = higher value

Row | Structure (SMILES) | inhibition
1 | Cc1cc2ccccn2c1C(C[N+](=O)[O-])c1c(F)cccc1Cl (stereo not given) | 69.2% (active)
2 | CCC(C)n1c(O)c(/C=N/Nc2nc3c(c(=O)n(C)c(=O)n3C)n2C)c(=O)[nH]c1=S (stereo not given) | 1.46%
3 | COC(=O)C1=C(c2cc3ccccc3s2)C[C@@H]2CC[C@H]1N2C(=O)NCc1cccc2ccccc12 | 34.5%
4 | COc1cccc(N2C(=O)NC(=O)/C(=C\c3ccc([N+](=O)[O-])s3)C2=O)c1 | 50.5% (active)
5 | CC(=O)N1CN2CN(C(C)=O)CC(C(=O)c3ccc(Br)cc3)(C2)C1 | 0.81%
6 | O=c1c2ccccc2nc(-c2ccco2)n1-c1ccc(Br)cn1 | 29%
7 | COC(=O)C1=C(c2ccc(F)cc2OCc2ccccc2)C[C@@H]2CC[C@H]1N2C(=O)NCc1ccc(C(C)(C)C)cc1 | 19.7%
8 | COC(=O)C1=C(c2ccc(Cl)c(C(F)(F)F)c2)C[C@@H]2CC[C@H]1N2C(=O)NC(C)C | 21.8%
9 | COc1cccc(CN2CCCC(C(=O)c3ccccc3SC)C2)c1O (stereo not given) | 8.13%
10 | O=c1c2ccccc2nc(-c2ccccc2)n1-c1ccccn1 | 14.3%
11 | O=C1NC(=O)N(c2ccccc2)C(=O)/C1=C/c1ccc([N+](=O)[O-])s1 | 41.2%
12 | Cc1ccc(-c2nc3ccccc3c(=O)n2-c2ccc(Br)cn2)cc1 | 52.7% (active)
13 | COc1ccc(N2C(=O)/C(=C/c3ccco3)C(=O)NC2=S)cc1 | 11.6%
14 | O=c1c2ccccc2nc(-c2ccc(Cl)cc2Cl)n1-c1ccncc1 | 35.9%
15 | COP(=O)(OC)C(NC(=O)c1ccc(C)cc1)C(Cl)(Cl)Cl (stereo not given) | -17.8%
